The results in this text go back to PubChem BioAssay (Tox21).

Molecules are shown by their SMILES. Unmarked numbers belong to inactive results. Records with an inconclusive call do not appear. Activity calls are given as the source filed them. Unless noted, calls follow the shape of the dose curve; as a rule, active = well fitted curve in the direction sought with a large enough effect in the repeat runs; inconclusive = weak or mixed curves; inactive = no such curve, though single readings can be large; an effect the other way counts as inactive or inconclusive.

Experiment [1] deals with Progesterone receptor (Homo sapiens) (UniProt P06401). The experiment can be described thus: qHTS assay to identify small molecule agonists of the progesterone receptor (PR) signaling pathway (AID 1346784; calls by dose curve; also: nearly all actives have a fitted effect of over 30% in size). The method, boiled down:
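Using charcoal-stripped serum (2%) to limit endogenous steroids, PR-UAS-bla HEK 293T cells received compounds for 16 hr at 37C after 6 hr plating; beta-lactamase FRET fluorescence was recorded following 2 hr substrate loading at room temperature.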

A short description of experiment [2]: qHTS assay to identify small molecule antagonists of the progesterone receptor (PR) signaling pathway - cell viability counter screen (AID 1346798). Also: series mostly up to about 92 µM; nearly all actives have a fitted effect of over 50% in size. The method, boiled down: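 ATP content as viability readout: CellTiter-Glo luminescence, 30 min room temperature, in PR-UAS-bla HEK293T cells after 16 hr compound/R5020 treatment at 37C and 5% CO2.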
Experiment [3] can be described thus: qHTS assay to identify small molecule agonists of the progesterone receptor (PR) signaling pathway - cell viability counter screen (AID 1346799; calls by dose curve; also: nearly all actives have a fitted effect of over 45% in size). The method, boiled down: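 Cytotoxicity in PR-bla HEK293T cells: 16 h compound, 37C; CellTiter-Glo added post-FRET read; luminescence after 30 min RT.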
The nature of experiment [4]: qHTS assay to identify small molecule antagonists of the TGF-beta/Smad signaling pathway - cell viability counter screen (AID 1346824). Also: nearly all actives have a fitted effect of over 50% in size. In outline:
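SBE-bla HEK 293T cells were plated overnight at 37 C, then given compounds in DMSO plus TGF-beta1 (added as 0.25 ng/mL solution) for 5 hr. After the bla read, CellTiter-Glo was added to the same wells and luminescence read after 30 min at room temperature.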

Experiment [5] can be described thus: qHTS assay to identify small molecule agonists of the TGF-beta/Smad signaling pathway - cell viability counter screen (AID 1346829). Also: top concentration of the series differs between compounds; nearly all actives have a fitted effect of over 45% in size. The method, boiled down:
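HEK 293T SBE-bla line, 5 hr compound exposure at 37 C, multiplexed CellTiter-Glo viability read by luminescence.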

The nature of experiment [6]: qHTS assay to identify small molecule agonists of the TGF-beta/Smad signaling pathway (AID 1346859; active = well fitted activation curve with a large enough effect in the signal ratio in the repeat runs, not every such curve was filed as active; the % refers to the signal ratio; also: series mostly up to about 77 µM). In outline: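 Stable Smad binding element-beta-lactamase HEK 293T cells; 5 hr compound exposure at 37 C under 5% CO2; 2 hr room-temperature substrate step; fluorescence excited at 405 nm, collected at 460 nm and 530 nm.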
Experiment [7] addresses Thyrotropin-releasing hormone receptor (Homo sapiens) (UniProt P34981). The experiment can be described thus: qHTS assay to identify small molecule antagonists of the thyrotropin-releasing hormone receptor (TRHR) signaling pathway (AID 1346877; active = well fitted inhibition curve with a large enough effect in the repeat runs, not every such curve was filed as active; also: series mostly up to about 51 µM). In outline:
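Cells (TRHR-HEK293) are plated and kept 18 h at 37 °C/5% CO2. A calcium-sensitive dye is added for 2 h, compound follows for 5 min at room temperature, and TRH is then given at 1 nM final.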

The target is the same in experiment [8]. The experiment can be described thus: qHTS assay to identify small molecule agonists of the thyrotropin-releasing hormone receptor (TRHR) signaling pathway (AID 1346891; calls by dose curve;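 also: HEK293 cells expressing TRHR with calcium dye readout; series mostly up to about 58 µM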). In outline:
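In 1536-format, 1500 TRHR-Hek293 cells per well grew 18 h, took up calcium dye for 2 h at 37 °C, received compound, and were read kinetically; 15-point titrations, triplicates.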

Experiment [9] is described as follows: Human pregnane X receptor (PXR) small molecule agonists, qHTS cell viability counter screen (AID 1346977). Also: nearly all actives have a fitted effect of over 50% in size. The method, boiled down: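 Readout is CellTiter-Fluor fluorescence from PXR-Luc HepG2 cells. Plated cells rested 5hr, then were treated with compounds for 24hr at 37C and 5% CO2, with reagent present during the last hour.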
Experiment [10] can be described thus: Caspase-3/7 induction in HepG2 cells by small molecules, qHTS assay (AID 1346978). Also: nearly all actives have a fitted effect of over 15% in size. In outline:
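Wild-type HepG2 cells (2,000/well) were settled 5 h at 37 C, 5% CO2, then exposed to compounds in DMSO for 17 h. Caspase-3/7 activity was read by luminescence 30 min after adding Caspase-Glo 3/7 reagent at room temperature.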

Experiment [11] in a line: Caspase-3/7 induction in CHO-K1 cells by small molecules, qHTS cell viability counter screen (AID 1346979). Also: nearly all actives have a fitted effect of over 35% in size. Also: potency is read from the fitted curve at half-maximal effect. The method, boiled down: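 To flag cytotoxic compounds, treated CHO-K1 wild-type cells were given CellTiter-Fluor at 16hr and read fluorescently after 1hr at 37C; the caspase-3/7 luminescence was measured in these same wells.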
Experiment [12] in a line: Caspase-3/7 induction in CHO-K1 cells by small molecules, qHTS assay (AID 1346980). Also: nearly all actives have a fitted effect of over 15% in size. In outline:
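Wild-type cells were seeded at 1,500 per well and settled 5 hr at 37 C, 5% CO2, then exposed to DMSO-dissolved compounds for 17 hr. Caspase-Glo 3/7 reagent was added, and luminescence was read after 30min at room temperature.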

The nature of experiment [13]: Caspase-3/7 induction in HepG2 cells by small molecules, qHTS cell viability counter screen (AID 1346981). Also: nearly all actives have a fitted effect of over 30% in size. Also: potency is read from the fitted curve at half-maximal effect. In outline: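 Steps: seed 2,000 HepG2 cells per well; incubate 5 hr at 37 C; pin-add compounds in DMSO; incubate 16 hr; add CellTiter-Fluor; after 1 hr at 37 C and 5% CO2, read fluorescence.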
The target in experiment [14] is Nuclear receptor subfamily 1 group I member 2 (Homo sapiens) (UniProt O75469). The experiment can be described thus: Human pregnane X receptor (PXR) small molecule agonists, qHTS assay (AID 1346982). Also: nearly all actives have a fitted effect of over 35% in size. Also: potency is read from the fitted curve at half-maximal effect. In outline:
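Agonist mode qHTS: PXR-Luc HepG2 cells plated 5 hr before DMSO-dissolved compounds were pinned in, cultured 24 hr at 37 C, 5% CO2; ONE-Glo luminescence readout.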

In experiment [15] the target is Nuclear receptor subfamily 1 group I member 2 (Rattus norvegicus) (UniProt Q9R1A7). The experiment can be described thus: Rat pregnane X receptor (rPXR) activation by small molecules, qHTS assay (AID 1346983). Also: nearly all actives have a fitted effect of over 20% in size. As to conditions: rPXR luciferase reporter cells, One-Glo luminescence, 24 h; max activation: stronger effect = higher value. In outline:
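Cell-based rPXR luciferase reporter assay, 2,000 cells per well, rested 5hr at 37 C before compound addition in DMSO, then 24 hr at 37 C. One-Glo reagent was added and luminescence read after 30 min at room temperature.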

In experiment [16] the target is Nuclear receptor subfamily 1 group I member 2 (Homo sapiens) (UniProt O75469). The experiment can be described thus: CYP3A4 induction through human pregnane X receptor (PXR) by small molecules, qHTS assay (AID 1346984). Also: nearly all actives have a fitted effect of over 40% in size. The method, boiled down:
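Steps: seed DPX-2 cells, 5 hr at 37C; pin-transfer compounds; 24 hr at 37C; add Luciferin-IPA (3uM final), 3 hr at 37C; add One-Glo, 30 min RT; read luminescence.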

Experiment [17] has the same target. The experiment can be described thus: Human pregnane X receptor (PXR) activation by small molecules, qHTS assay (AID 1346985). Also: nearly all actives have a fitted effect of over 40% in size. In outline: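 DPX-2 cells (HepG2 co-transfected with a PXR response element and a CYP3A4-promoter luciferase construct) were seeded at 2,000 per well, rested 5 hr at 37C, then exposed to DMSO-dissolved compounds for 24 hr. Activation was read as luciferase luminescence.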

The target in experiment [18] is Cytochrome P450 2D6 (Homo sapiens) (UniProt P10635). The experiment can be described thus: Cytochrome P450 Family 2 Subfamily D Member 6 (CYP2D6) small molecule antagonists: luciferase reporter qHTS assay (AID 1671196). Also: nearly all actives have a fitted effect of over 50% in size. Also: potency is read from the fitted curve at half-maximal effect. In outline: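 P450-Glo format: CYP2D6 converts a proluciferin substrate to luciferin in an NADPH-driven reaction lasting 1 h at room temperature. Light output, proportional to CYP2D6 activity, reflects interference by test chemicals.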

In experiment [19] the target is Progesterone receptor (Homo sapiens) (UniProt P06401). The experiment can be described thus: qHTS assay to identify small molecule antagonists of the progesterone receptor (PR) signaling pathway (AID 1346795; active = well fitted inhibition curve with a large enough effect in the signal ratio in the repeat runs, not every such curve was filed as active; the % refers to the signal ratio). In outline:
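Inhibition of R5020-induced (1 nM final) beta-lactamase reporter signal in PR-UAS-bla HEK293T cells was scored by FRET fluorescence after overnight (16 hr) compound treatment.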

Experiment [20] is described as follows: qHTS assay to identify small molecule agonists of the estrogen receptor alpha (ER-alpha) signaling pathway in the presence of an antagonist - cell viability counter screen (AID 1259386).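 Also: cells exposed to compounds for 22 h at 37 °C before the viability read; nearly all actives have a fitted effect of over 30% in size.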 Also: potency is read from the fitted curve at half-maximal effect. The method, boiled down:
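Cells are starved of estrogens for 5 days in charcoal-stripped serum, seeded for 24hr and co-treated with ICI-182,780 (10.0nM final) and test compounds. After 22hr at 37C, viability is read as CellTiter-Fluor fluorescence.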
% is scaled to controls: 0 for no effect and ±100 for the full control effect.

Chain of Thyrotropin-releasing hormone receptor (Homo sapiens) (P34981 whole entry, looked up): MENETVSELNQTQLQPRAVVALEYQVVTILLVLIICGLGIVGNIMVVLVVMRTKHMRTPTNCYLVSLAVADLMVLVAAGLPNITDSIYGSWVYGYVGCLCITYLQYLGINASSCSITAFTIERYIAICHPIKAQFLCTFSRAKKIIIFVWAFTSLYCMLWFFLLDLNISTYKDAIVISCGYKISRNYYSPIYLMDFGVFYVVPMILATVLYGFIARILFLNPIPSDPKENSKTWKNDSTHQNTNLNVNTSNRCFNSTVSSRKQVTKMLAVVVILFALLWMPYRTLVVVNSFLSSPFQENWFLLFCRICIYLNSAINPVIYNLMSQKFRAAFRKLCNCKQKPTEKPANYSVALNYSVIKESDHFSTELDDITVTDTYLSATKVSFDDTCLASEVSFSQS
Chain of Nuclear receptor subfamily 1 group I member 2 (Rattus norvegicus) (Q9R1A7 whole entry, looked up): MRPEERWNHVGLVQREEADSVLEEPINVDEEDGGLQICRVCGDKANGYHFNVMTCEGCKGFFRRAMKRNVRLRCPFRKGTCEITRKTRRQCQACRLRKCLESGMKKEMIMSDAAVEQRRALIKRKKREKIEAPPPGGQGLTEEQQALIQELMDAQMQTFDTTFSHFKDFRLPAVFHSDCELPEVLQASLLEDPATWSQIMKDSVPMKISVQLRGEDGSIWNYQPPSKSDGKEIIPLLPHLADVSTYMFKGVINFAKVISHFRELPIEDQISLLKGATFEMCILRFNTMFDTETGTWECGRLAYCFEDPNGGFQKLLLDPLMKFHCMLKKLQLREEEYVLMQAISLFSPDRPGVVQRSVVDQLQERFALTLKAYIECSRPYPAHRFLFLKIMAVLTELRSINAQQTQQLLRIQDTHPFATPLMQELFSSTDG
Chain of Nuclear receptor subfamily 1 group I member 2 (Homo sapiens) (O75469 whole entry, looked up): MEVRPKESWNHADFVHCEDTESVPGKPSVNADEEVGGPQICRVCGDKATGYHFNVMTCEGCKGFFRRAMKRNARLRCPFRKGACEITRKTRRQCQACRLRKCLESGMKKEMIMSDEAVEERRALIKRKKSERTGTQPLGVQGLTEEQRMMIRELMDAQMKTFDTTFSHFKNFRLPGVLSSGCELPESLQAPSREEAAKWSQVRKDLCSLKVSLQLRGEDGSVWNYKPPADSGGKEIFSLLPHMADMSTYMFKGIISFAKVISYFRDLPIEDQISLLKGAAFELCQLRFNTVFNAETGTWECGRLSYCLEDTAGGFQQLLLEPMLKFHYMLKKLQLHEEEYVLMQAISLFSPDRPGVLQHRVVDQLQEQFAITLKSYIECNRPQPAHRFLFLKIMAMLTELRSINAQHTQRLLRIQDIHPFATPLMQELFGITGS
Chain of Progesterone receptor (Homo sapiens) (P06401 whole entry, looked up): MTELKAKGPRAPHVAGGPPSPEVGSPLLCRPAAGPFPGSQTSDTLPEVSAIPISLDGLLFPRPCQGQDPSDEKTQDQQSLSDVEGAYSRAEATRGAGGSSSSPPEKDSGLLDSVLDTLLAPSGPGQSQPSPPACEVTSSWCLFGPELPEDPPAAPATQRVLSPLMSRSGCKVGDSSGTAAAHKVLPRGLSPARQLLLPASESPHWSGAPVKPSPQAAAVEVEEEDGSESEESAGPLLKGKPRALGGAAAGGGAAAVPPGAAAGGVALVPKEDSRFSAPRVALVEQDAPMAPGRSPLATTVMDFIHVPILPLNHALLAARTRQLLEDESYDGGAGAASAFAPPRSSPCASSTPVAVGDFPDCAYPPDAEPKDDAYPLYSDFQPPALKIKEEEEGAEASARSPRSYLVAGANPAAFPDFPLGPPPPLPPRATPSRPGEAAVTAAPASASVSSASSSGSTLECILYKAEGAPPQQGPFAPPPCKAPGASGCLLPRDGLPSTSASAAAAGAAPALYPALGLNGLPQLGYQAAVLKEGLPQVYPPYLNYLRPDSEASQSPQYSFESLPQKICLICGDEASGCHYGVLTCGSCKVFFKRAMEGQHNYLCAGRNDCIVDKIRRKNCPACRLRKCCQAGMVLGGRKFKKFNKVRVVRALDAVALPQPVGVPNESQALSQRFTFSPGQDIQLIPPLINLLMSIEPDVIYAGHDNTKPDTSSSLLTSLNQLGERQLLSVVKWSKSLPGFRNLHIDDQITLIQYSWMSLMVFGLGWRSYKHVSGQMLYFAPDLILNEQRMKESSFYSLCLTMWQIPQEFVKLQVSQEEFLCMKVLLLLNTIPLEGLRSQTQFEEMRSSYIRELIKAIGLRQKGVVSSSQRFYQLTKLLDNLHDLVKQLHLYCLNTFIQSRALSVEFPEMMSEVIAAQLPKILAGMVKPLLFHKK
Chain of Cytochrome P450 2D6 (Homo sapiens) (P10635 whole entry, looked up): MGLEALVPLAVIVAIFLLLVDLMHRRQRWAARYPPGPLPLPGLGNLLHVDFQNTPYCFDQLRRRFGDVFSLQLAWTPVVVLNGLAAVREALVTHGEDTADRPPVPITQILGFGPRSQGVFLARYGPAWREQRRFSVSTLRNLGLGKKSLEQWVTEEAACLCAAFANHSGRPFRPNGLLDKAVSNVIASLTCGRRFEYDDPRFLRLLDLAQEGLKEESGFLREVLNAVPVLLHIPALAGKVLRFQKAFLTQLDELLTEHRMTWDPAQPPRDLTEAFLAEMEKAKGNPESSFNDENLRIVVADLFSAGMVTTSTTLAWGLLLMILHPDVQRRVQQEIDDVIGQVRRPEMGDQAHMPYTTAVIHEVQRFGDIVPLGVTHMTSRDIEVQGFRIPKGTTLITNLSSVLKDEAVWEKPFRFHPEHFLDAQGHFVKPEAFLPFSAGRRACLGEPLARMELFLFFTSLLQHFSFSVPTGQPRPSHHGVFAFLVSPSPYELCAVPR

As for `Nc1ncn([C@H]2C[C@H](O)[C@@H](CO)O2)c(=O)n1`, the Potency result in experiment [1], in [2], in [3], in experiment [4], in experiment [6] and in experiment [8] was “inactive” throughout. In addition, the Potency entry in [9], in experiment [10], in [11], in experiment [12], in experiment [13] and in [14] was “inactive” throughout. Further, the Potency result in [16], in [17] and in experiment [18] was “inactive” throughout. Moreover, the molecule was classed as inactive in experiment [5] and in experiment [7]. Further, in [15], the max activation is 10.4%.

For `C=CC1CC2C=CC1C2` (stereo not given), the Potency entry in experiment [1], in [19], in experiment [2], in experiment [3], in experiment [4] and in [6] was “inactive” in each case. Besides, the Potency entry in experiment [8], in [9], in experiment [10], in experiment [11], in experiment [12] and in [13] was “inactive” in each case. The Potency result in experiment [18] was “inactive”. Besides, the molecule was classed as inactive in [5] and in experiment [7].

`CCOC(=O)Cc1cccc2ccccc12`: the Potency result in experiment [1], in experiment [2], in [3], in [4], in experiment [6] and in experiment [8] was “inactive” each time. The Potency result in experiment [9], in [10], in experiment [11], in [12], in [13] and in experiment [14] was “inactive” in each case. The Potency entry in experiment [18] is “inactive”. In addition, the outcome in experiment [5] and in [7] was inactive.

Consider `CC[N+](C)(CC)CCOC(=O)C(O)(c1ccccc1)C1CCCCC1` (stereo not given), for which the Potency result in experiment [1], in experiment [19], in experiment [2], in experiment [3], in experiment [4] and in [6] was “inactive” throughout. Besides, the Potency result in experiment [9], in [10], in [11], in [13] and in [14] was “inactive” each time. In addition, the outcome in experiment [5] was inactive. In addition, the Potency in experiment [18] was 0.776 µM (active).

Turning to `Cc1oc(-c2ccccc2)nc1CCOc1cccc2c1ccn2CCC(=O)O`, the Potency in experiment [20] is 19.3 µM (active); in experiment [11], 34.4 µM (active); in experiment [13], 34.4 µM (active). Further, the Potency result in [4], in experiment [10], in experiment [12], in [14] and in experiment [18] was “inactive” throughout. In addition, the molecule was classed as inactive in experiment [5].

On to `CN(C)CCN(Cc1ccccc1)c1ccccn1`, for which the Potency result in experiment [20], in [4], in experiment [6], in experiment [8], in experiment [10] and in [11] was “inactive” in each case. Moreover, the Potency entry in [12], in [13], in experiment [16] and in experiment [17] was “inactive” in each case. For the same molecule, the call in [5] and in [7] was inactive. The Potency in [14] is 6.68 µM (active); in experiment [18], 0.219 µM (active). In addition, the max activation in experiment [15] was 2.98%.

For the molecule `C=CCOC(=O)CCC1CCCCC1`, the Potency result in experiment [1], in experiment [19], in [2], in [3], in [4] and in experiment [6] was “inactive” each time. The Potency entry in [8], in [9], in experiment [10], in experiment [11], in experiment [12] and in [13] was “inactive” in each case. For the same molecule, the Potency entry in experiment [14] and in experiment [18] was “inactive” in each case. For the same molecule, the result in experiment [5] and in [7] was inactive.

`c1ccc(CNCCNCc2ccccc2)cc1`: the Potency entry in experiment [1], in [19], in experiment [2], in experiment [3], in experiment [4] and in experiment [6] was “inactive” in each case. The Potency result in [8], in experiment [10], in experiment [11], in [13], in experiment [14] and in [16] was “inactive” throughout. The Potency entry in experiment [17] was “inactive”. Moreover, the molecule was called inactive in experiment [5] and in experiment [7]. Besides, the max activation in [15] was -3.63%. Besides, in experiment [18], the Potency is 0.776 µM (active).

Turning to `O=C(O)C1(C(=O)Nc2ccc(Cl)cc2Cl)CC1`, the Potency result in [20], in [4], in experiment [8], in [9], in [10] and in experiment [12] was “inactive” throughout. Also, the Potency entry in [13] was “inactive”. The molecule was called inactive in experiment [5] and in experiment [7]. Besides, the Potency in [14] was 24.3 µM (active).

On to `CC(C)(C)OCC1CO1` (stereo not given), for which the Potency result in [1], in [2], in experiment [3], in experiment [4], in experiment [6] and in experiment [8] was “inactive” each time. The Potency result in experiment [10], in experiment [12], in experiment [13], in [14] and in experiment [18] was “inactive” each time. Also, the molecule was classed as inactive in experiment [7].

As for `CC(C)CC(=O)C1C(=O)c2ccccc2C1=O`, the Potency result in experiment [1], in experiment [19], in [4], in experiment [6], in experiment [8] and in experiment [9] was “inactive” in each case. The Potency result in experiment [10], in [12] and in experiment [18] was “inactive” each time. The molecule was classed as inactive in [5] and in [7]. In addition, in experiment [11], the Potency is 61.1 µM (active).

For the molecule `CCC(CC)Nc1ccc(C)c(C)c1`, the Potency result in experiment [2], in experiment [3], in [4], in experiment [6], in [8] and in [9] was “inactive” throughout. In addition, the Potency result in [10], in [11], in experiment [12], in experiment [13] and in [18] was “inactive” in each case. The result in experiment [5] and in experiment [7] was inactive.
